# PubChem BioAssay
# For some assays here: Entries with a potency or affinity are not part of this list. The source made the active and inactive calls.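 How the source made its calls, unless noted: active means thallium flux through the channel raised or lowered by more than 3 SD from vehicle-only wells, actives on both sides; inactive means the rest.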
# Key:
# [1] = blockers of polyQ-driven CASP3 activation – cell-based (AID 1583); conditions: polyglutamine-induced caspase-3 activation, cell assay; stronger effect = higher value;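 tested at 10 µM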
# [2] = yeast 75Q aggregation reduction – 75Q-TubU reporter (AID 1593); conditions: Yeast 75Q polyglutamine aggregation reporter
# [3] = restoration of touch response, mutant HTT neurons – whole organism, C. elegans mechanosensory neurons, N-terminal huntingtin (AID 1599); conditions: C. elegans polyQ-huntingtin mechanosensory neurons, stronger effect = higher value
# [4] = blockers of cytochrome c efflux from mitochondria – biochemical, purified mitochondria (AID 1603); conditions: stronger effect = lower value;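 further: mouse liver mitochondria challenged with calcium chloride; signal normalized to the plate average as 100%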
# [5] = polyglutamine aggregate formation blockers (AID 1604); conditions: polyglutamine-induced protein aggregation inhibition assay; stronger effect = higher value; tested at 2.5 µM
# [6] = glutamate transport activators, MN-1 cells, MN-1 cell line (AID 1612); conditions: MN-1 motor neuron cells, stronger effect = higher value;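 further: tested at 1 µM final; 0% = mean of DMSO vehicle wells on each plate; positive means more glutamate uptake than control and negative means less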
# [7] = 75Q-TubH aggregate inhibition, S. cerevisiae, yeast (AID 1616); conditions: S. cerevisiae 75Q-TubH polyglutamine aggregation suppression; stronger effect = higher value
# [8] = modulation of C. elegans fzo-1 (AID 1259413; call rule not given here;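 further: fzo-1 mutant C. elegans worms in liquid wells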); conditions: C. elegans fzo-1 modulator screen, mean read-out; stronger effect = higher value
# [9] = EMT-state selective cytotoxicity in co-culture – imaging, PC-3E GFP, TEM4-18 mCherry, primary screen (AID 1345086;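 active means compounds killing one labelled cell type while sparing the other, by normalised counts and ratio limits, not self-fluorescent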;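 further: cells exposed to compound for 72 h before imaging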;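 on red/green cell ratio (normalised): normalised mesenchymal count divided by normalised epithelial count so high means epithelial killing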); conditions: PC-3E GFP / TEM4-18 mCherry co-culture, imaging cell counts, at 1 µM
# [10] = viability loss with induced miR-34 in A549 – imaging, A549 dox-inducible miR-34, nuclei and caspase counts, primary screen (AID 1347080;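 active means compounds whose cell count with miR-34 switched on is under 0.7 times the count with it off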); conditions: A549 miR-34 inducible, Hoechst nuclei count, 48 h
# [11] = chitosan synthesis blockers in C. neoformans – flow cytometry, Cibacron Brilliant Red staining (AID 1347148; call rule not given here;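 further: compound exposure lasted three days at 37 degrees C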); conditions: Cryptococcus neoformans chitosan, stronger effect = lower value; at 10 µM unless noted
# [12] = P. berghei load reduction in hepatocytes – cell-based, HepG2, luciferase luminescence, HepG2 viability, primary screen (AID 624349; in the data active means parasite load remaining mostly below about 12%, no sharp cut-off; inactive means mostly above about 10%;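 further: 100% = mean of DMSO negative control wells on the same plate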); conditions: P. berghei liver stage in HepG2, luciferase luminescence, concentration not given here; parasite load remaining: stronger effect = lower value; viability: measured here: HepG2 viability without parasites
# [13] = signal quenchers or enhancers, Cy5 substrate/SSB – biochemical, NIH Clinical Collection, E. coli SSB, artefact control for HCV NS3 helicase inhibitor project (AID 743268; call rule not given here); conditions: Cy5-oligo bound E. coli SSB, fluorescence interference
# [14] = tested on: Hepatitis C virus NS3 helicase; assay: blockers of NS3h binding to DNA – biochemical, fluorescence polarization, NIH Clinical Collection, primary screen (AID 743270; call rule not given here); conditions: NS3 helicase binding to Cy5-dT15 DNA, stronger effect = higher value, concentration not given here
# [15] = target: Single-stranded DNA-binding protein (Escherichia coli (strain K12)) (UniProt P0AGE0); assay: SSB-ssDNA binding inhibitors – biochemical, fluorescence polarization, NIH Clinical Collection, counter-screen for HCV NS3 helicase inhibitor project (AID 743271; in the data active means inhibition above about 28%); conditions: E. coli SSB-DNA binding, stronger effect = higher value, concentration not given here
# [16] = compounds distorting NS3 helicase fluorescence signal – biochemical, NIH Clinical Collection, artefact control for HCV NS3 helicase inhibitor project (AID 743272; call rule not given here;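 further: HCV NS3 helicase with a Cy5 labelled single stranded DNA probe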); conditions: fluorescence interference counterscreen, HCV NS3 helicase assay; stronger effect = lower value
# [17] = tested on: Neuropilin-2 / VEGF-C interaction (human); assay: small molecules blocking Neuropilin-2/VEGF-C interaction – biochemical, microplate binding format, z-score (AID 743281; call rule not given here); conditions: microplate NRP2/VEGF-C binding assay; stronger effect = lower value
# [18] = galactose survival enhancers in mitochondrial complex I cybrids – cell-based, galactose medium, ATP luminescence, primary screen (AID 1645843;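 active means z-score of at least 1.8 in each of two replicates, scored against plate mean and spread of sample wells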;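 further: positive z means more ATP and so rescue of galactose-driven cybrid death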); conditions: complex I mutant cybrid cells, 72 h, stronger effect = higher value
# F380Y = assay: BK channel mutant inhibitors and activators – cell-based, U2OS BacMam, thallium flux, beta subunits, selectivity assay, profiling panel (AID 1259406); conditions: U2OS BacMam BK variants, at 30 µM;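 further: initial slope of Thallos dye fluorescence rise after thallium is added; log ratio against the mean of 0.3% DMSO vehicle wells on the same plate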
# F380Y/beta1 = assay: as above; conditions: U2OS BacMam BK variants, at 30 µM
# F380Y/beta2Delta = assay: as above; conditions: U2OS BacMam BK variants, at 30 µM
# F380Y/beta4 = assay: as above; conditions: U2OS BacMam BK variants, at 30 µM
# [19] = target: Calcium-activated potassium channel subunit alpha-1 (Homo sapiens) + Leucine-rich repeat-containing protein 26 (Homo sapiens) (UniProt Q12791+Q2I0M4); assay: as above; conditions: U2OS BacMam BK variants, F380Y/Slo1WT/gamma1, at 30 µM
# R275C = assay: as above; conditions: U2OS BacMam BK variants, at 30 µM
# R275C/beta1 = assay: as above; conditions: U2OS BacMam BK variants, at 30 µM
# R275C/beta2Delta = assay: as above; conditions: U2OS BacMam BK variants, at 30 µM
# R275C/beta4 = assay: as above; conditions: U2OS BacMam BK variants, at 30 µM
# R275C/Slo1WT/beta2 = assay: as above; conditions: U2OS BacMam BK variants, at 30 µM
# [20] = MELAS cybrid and Rieske KO viability enhancers – cell-based, MELAS cybrids, Rieske KO mouse fibroblasts, CellTiter-Glo, primary screen (AID 1508586;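 active means mean z-score across replicates of 1.96 or higher in either the MELAS or the Rieske mutant cell line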;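 further: z relative to plate mean and SD of compound and empty wells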); conditions: low glucose
# [21] = measured here: relative caspase fold change +Dox/-Dox
# [22] = measured here: total cells with miR-34 induction, stronger effect = lower value
# [23] = measured here: total cells without miR-34 induction
# Sequence of Calcium-activated potassium channel subunit alpha-1 (Homo sapiens) + Leucine-rich repeat-containing protein 26 (Homo sapiens) (Q2I0M4 whole entry, looked up, one chain of several): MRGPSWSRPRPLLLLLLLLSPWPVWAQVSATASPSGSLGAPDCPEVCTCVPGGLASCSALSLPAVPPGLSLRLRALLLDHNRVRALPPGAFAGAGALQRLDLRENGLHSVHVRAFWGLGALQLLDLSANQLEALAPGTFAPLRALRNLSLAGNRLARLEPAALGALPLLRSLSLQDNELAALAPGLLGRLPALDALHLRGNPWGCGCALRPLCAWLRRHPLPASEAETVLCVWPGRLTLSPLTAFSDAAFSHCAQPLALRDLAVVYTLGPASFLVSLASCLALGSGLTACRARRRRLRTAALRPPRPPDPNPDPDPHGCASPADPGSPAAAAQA
smiles,measurement,setting,value
CC[C@@H]1/C=C/C=C/C[C@H](C)[C@@H](O)[C@](C)(O)C(=O)[C@H](C)[C@@H](O)[C@H](C)C(=O)[C@H](C)[C@@H](O)[C@H](C)/C=C/C(=O)O[C@H]2[C@@H](C)[C@@H](CC1)O[C@@]1(CC[C@@H](C)[C@@H](C[C@H](C)O)O1)[C@@H]2C,inhibition,[1],-0.04%
same,score,[2],-0.11
same,rescue above control,[3],-7.82
same,cytochrome c release ratio,[4],1.21
same,inhibition of aggregation,[5],-10.6%
same,glutamate uptake change,[6],5.74%
same,aggregation suppression score,[7],0.0317
same,mean signal,[8],201 (inactive)
same,red/green cell ratio (normalised),[9]; actives lie on both sides,0.51 (inactive)
same,normalised cell number,[9]; measured here: epithelial PC-3E GFP cell survival,1.1
same,normalised cell number,[9]; measured here: mesenchymal TEM4-18 mCherry cell survival,0.56
same,fold change,[10]; stronger effect = lower value,0.872 (inactive)
same,fold change,[10]; [21],0.921
same,cell count,[10]; [22],989
same,cell count,[10]; [23],1130
same,fold fluorescence,[11],5.62 [at 63.2 µM] (inactive)
O=C1CN=C(c2ccccc2)c2cc([N+](=O)[O-])ccc2N1,parasite load remaining,[12],89.5% (inactive)
same,viability,[12],68.5%
same,fluorescence ratio,[13],1.05 (inactive)
same,inhibition,[14],5.94% (inactive)
same,inhibition,[15],2.21% (inactive)
same,fluorescence ratio,[16],1.04 (inactive)
same,z-score,[17],1.12 (inactive)
same,mean signal,[8],253 (inactive)
same,fold change,[10]; stronger effect = lower value,0.945 (inactive)
same,fold change,[10]; [21],1.76
same,cell count,[10]; [22],9060
same,cell count,[10]; [23],9590
same,z-score,[18],1.3 (inactive)
same,log fold change Tl+ flux,F380Y,0.0223 (inactive)
same,log fold change Tl+ flux,F380Y/beta1,-0.0368 (inactive)
same,log fold change Tl+ flux,F380Y/beta2Delta,0.0172 (inactive)
same,log fold change Tl+ flux,F380Y/beta4,0.0387 (inactive)
same,log fold change Tl+ flux,[19],0.000443 (inactive)
same,log fold change Tl+ flux,R275C,-0.0214 (inactive)
same,log fold change Tl+ flux,R275C/beta1,-0.097 (active)
same,log fold change Tl+ flux,R275C/beta2Delta,0.0168 (inactive)
same,log fold change Tl+ flux,R275C/beta4,0.0133 (inactive)
same,log fold change Tl+ flux,R275C/Slo1WT/beta2,0.00947 (inactive)
O=C1CCC2(O)[C@H]3Cc4ccc(O)c5c4[C@@]2(CCN3CC2CC2)[C@H]1O5 (stereo partly specified),mean signal,[8],227 (inactive)
C[C@]12CC(=CO)C(=O)C[C@@H]1CC[C@@H]1[C@@H]2CC[C@@]2(C)[C@H]1CC[C@]2(C)O,parasite load remaining,[12],62.4% (inactive)
same,viability,[12],66.1%
same,fluorescence ratio,[13],1.04 (inactive)
same,inhibition,[14],5.15% (inactive)
same,inhibition,[15],3.75% (inactive)
same,fluorescence ratio,[16],1.01 (inactive)
same,z-score,"[20]; MELAS cybrid survival, CellTiter-Glo 48 h, stronger effect = higher value",0.172 (inactive)
same,z-score,"[20]; Rieske KO mouse fibroblast survival, CellTiter-Glo 72 h",0.741
same,log fold change Tl+ flux,F380Y,0.111 (active)
same,log fold change Tl+ flux,F380Y/beta1,0.204 (active)
same,log fold change Tl+ flux,F380Y/beta2Delta,0.171 (active)
same,log fold change Tl+ flux,F380Y/beta4,0.113 (active)
same,log fold change Tl+ flux,[19],0.208 (active)
same,log fold change Tl+ flux,R275C,0.0626 (inactive)
same,log fold change Tl+ flux,R275C/beta1,0.301 (active)
same,log fold change Tl+ flux,R275C/beta2Delta,0.261 (active)
same,log fold change Tl+ flux,R275C/beta4,0.148 (active)
same,log fold change Tl+ flux,R275C/Slo1WT/beta2,0.0227 (inactive)
c1cncc(C2CCCN2)c1 (stereo unspecified),parasite load remaining,[12],96.8% (inactive)
same,viability,[12],74.2%
same,fluorescence ratio,[13],1.01 (inactive)
same,inhibition,[14],-1.98% (inactive)
same,inhibition,[15],-1.64% (inactive)
same,fluorescence ratio,[16],0.95 (inactive)
same,z-score,[17],-0.685 (inactive)
same,mean signal,[8],296 (inactive)
same,fold change,[10]; stronger effect = lower value,0.916 (inactive)
same,fold change,[10]; [21],2.18
same,cell count,[10]; [22],9590
same,cell count,[10]; [23],10500
same,z-score,[18],0.385 (inactive)
